53 molecules from ChEMBL document CHEMBL4513216, “Probing the Open Global Health Chemical Diversity Library for Multistage-Active Starting Points for Next-Generation Antimalarials” (ACS Infect Dis, 2020) can be followed below.

In all, about 69,000 compounds went through this assay and about 8,600 (12%) showed an effect of 50% or more. Only a selection was taken, and strong results are over-represented in it overall.

This test deals with Plasmodium berghei. As to the kind of experiment: Screen against P. berghei liver stage (PbLuc), transformed with Luciferase, at 10uM. The settings on record: tested at 10 uM. Format: functional, HepG2.
In the case of `Cc1ccc(N2CCC(c3[nH]ncc3Cc3ccccc3)CC2)nn1`, the INHIBITION was 49.2%. For `Cc1noc(CN(C)Cc2ccc3c(c2)OCO3)n1`, the INHIBITION is 19.2%. Regarding `Cn1cc(-c2ncc3c(c2C(=O)O)CCN(CC2CCOC2)C3)cn1` (stereo not drawn), the INHIBITION amounted to 17.7%.

Regarding `CN(C)CCNc1ncccc1CNC(=O)Nc1cc(F)cc(F)c1`, the INHIBITION is reported as 55.6%. Take `Cc1csc(Nc2cc(C3CCCCN3C)nc(C)n2)n1` (stereo not drawn): the INHIBITION is 16.5%. In the case of `CCN(CCO)C(=O)C1CCC(=O)N(CCc2cccc(F)c2)C1` (stereo not drawn), the INHIBITION was found to be 43.7%. As to `O=C(CCc1ccncc1)N1CCCC(N2CCNC2=O)C1` (stereo not drawn), the INHIBITION came out at 37.9%. Regarding `O=C(c1ccnc(N2CCOC(C(F)(F)F)C2)c1)N1CCOCC1` (stereo not drawn), the INHIBITION stood at 12.7%. Turning to `CN(C)S(=O)(=O)c1ccc2c(c1)N(Cc1nccn1C)CC2`, the INHIBITION is 37.1%.

As for `O=C(c1cccnc1SCc1ccccc1)N1CC[C@@H](O)C1`, the INHIBITION was -34%. Next, `N#Cc1cn(C2CC2)c(=O)n(CC(O)c2ccccc2C(F)(F)F)c1=O` (stereo not drawn): 29.4%. As for `CN1CCC(Oc2ccc(NC(=O)c3ccccc3Br)cc2)CC1`, the INHIBITION is given as 51.8%. Next, `O=C1CCCC2=Nc3nonc3NC(c3ccc(F)cc3F)C12` (stereo not drawn): -37.6%; `Cc1ccsc1C(=O)N1CCc2ncc(Cn3cccn3)n2CC1`: 29.4%. For `COc1cc2nc3n(c(=O)c2cc1OC)CCN(C(C)=O)CC3`, the INHIBITION was determined as 21%. Consider `CN(Cc1cnc2ccccc2c1)C(=O)C(c1ccccc1F)N(C)C` (stereo not drawn), for which the INHIBITION was 4.64%. In the case of `Cc1nc(CN(C)CC2CCCN(CCc3ccc(Cl)cc3)C2)no1` (stereo not drawn), the INHIBITION stood at 40.8%. In the case of `Cn1nc(Br)c2c(NCCS(N)(=O)=O)ncnc21`, the INHIBITION came to 36.4%. In the case of `CN(CCCNC(=O)C1CCc2cn[nH]c2C1)c1ccccc1` (stereo not drawn), the INHIBITION is 24.3%. Next, `CCn1cnnc1CNC(=O)N1CCC(C)CC1`: -13.5%; `CCN1CCN(Cc2nc(C)no2)CC1`: 0.818%.

As to `N#Cc1ccc(CN2CCCCC2Cn2cccn2)cc1` (stereo not drawn), the INHIBITION is recorded as -32%. With `CCNc1cc2c(nn1)CCN(C(=O)C(C)c1c(C)noc1C)C2` (stereo not drawn), the INHIBITION turned out to be 31.9%. Next, `CO[C@H]1CN(Cc2ccc(F)c(F)c2)C[C@@]12CCCO2`: 35.2%. Regarding `O=C(NC1CC1)N1CCC2(CC1)CC(N1CCOCC1)c1ccccc12` (stereo not drawn), the INHIBITION is listed as 43%. For the molecule `O=C(c1cc(Cl)c[nH]1)N(CCCO)Cc1cccnc1`, the INHIBITION is listed as 39%.

Turning to `CN(C)C(=O)COC[C@H]1CC[C@@H]2[C@@H](CCN2Cc2ccco2)O1`, the INHIBITION was -11.6%.

On to `CC(C(=O)N1CCN(Cc2ccc(C#N)cc2)CC1)n1ccnc1` (stereo not drawn), for which the INHIBITION is reported as 23.5%.

For `CSC(C)(C)CNC(=O)NCc1cccc(-n2ccnc2)c1`, the INHIBITION is given as 17.2%. Take `Cc1cccc(COC2COC3(CCN(Cc4ccoc4)CC3)C2)n1` (stereo not drawn): the INHIBITION was 11.4%. With `CCc1ncncc1C(=O)NCCNS(=O)(=O)c1ccc(C)cc1`, the INHIBITION amounted to -70.7%. On to `COCCN(C)C[C@@H]1CN(C(=O)c2ccc(C)cc2)C[C@@H]1CO`, for which the INHIBITION was found to be -18.9%. To `CCCc1n[nH]c(C2CN(C(=O)c3cncnc3C)CCO2)n1` (stereo not drawn) belongs 36.1%; to `Cc1ccc(C2(CN3CCN(Cc4cncn4C)CC3)CC2)cc1`, -32.7%. Take `O=C(Cc1ccccc1Cl)Nc1ccn(CCN2CCOCC2)n1`: the INHIBITION is reported as 45.8%. `COCCC(=O)N1CCCC(CCC(=O)Nc2ccc(Cl)cc2)C1` (stereo not drawn): the INHIBITION amounted to 57.2%. For the molecule `Cc1nc(CN2CCc3ncnc(C)c3CC2)cs1`, the INHIBITION is listed as 56.3%. Next, `Cc1cccc(-c2noc(CN3CCc4c(ncn4C4CC4)C3)n2)c1`: 18.3%.

With `CS(=O)(=O)NCc1cncc2c1CCN(C(=O)c1ccccn1)C2`, the INHIBITION was 16.4%. Regarding `CN1C(=O)C2(CCCN(C(=O)c3cccnc3O)C2)c2ccccc21` (stereo not drawn), the INHIBITION is given as 7.25%. To `O=c1[nH]cc(Nc2ccccc2)c(=O)[nH]1` belongs 43.8%; to `CC(=O)N1CC(C(=O)Nc2cccc(OC(F)F)c2)C1`, 26%; to `CN(C)Cc1ccnc(C2CN(Cc3nccs3)CCO2)n1` (stereo not drawn), 35.2%. To `CCCSc1ncc(-c2nccn2CCC(N)=O)cn1` belongs 53.3%. As to `Cc1ccc(Oc2ccc(NC(=O)NCC3CCOC3)cn2)cc1C` (stereo not drawn), the INHIBITION was determined as 58.2%. Consider `Cc1ccnc(OCC(=O)N2CCC(C(N)=O)CC2)n1`, for which the INHIBITION is recorded as 26.4%. Next, `O=C(c1ncncc1Cl)N1CCN(c2ccc(Cl)cc2)CC1`: 44%. In the case of `CCC(C)[C@H](N)c1nnc(SCC(=O)Nc2cc(C)ccc2C)o1` (stereo partly drawn), the INHIBITION was 22.2%.

In the case of `Cc1cnc(C(=O)N2C[C@@H]3CC[C@H]2CN(S(=O)(=O)N(C)C)C3)cn1`, the INHIBITION is recorded as 42%. Take `c1cc(CN2CCCCC2)cc(NCc2cc[nH]n2)c1`: the INHIBITION is listed as 2.22%. As to `CCn1cnnc1CNC(=O)N1CCN(Cc2ccco2)CC1`, the INHIBITION worked out at -2.19%.

Consider `CCNc1ccnc(N2CCN(Cc3ncccc3C)CC2)n1`, for which the INHIBITION was 51.3%. With `Cc1cc(CNC(=O)N2CCN(c3ccc(Cl)cn3)CC2)c(C)o1`, the INHIBITION amounted to 54.3%.
